Experimental data: ChEMBL document CHEMBL4808148, “HDAC6 screening dataset using tau-based substrate in an enzymatic assay yields selective inhibitors and activators” (2021)
Several values for one entry are separate records, joined by “and”; a condition that tells them apart may be missing. Equal entries are not always repeated. Screen size: about 5,600 compounds; about 150 (2.7%) showed an effect of 50% or more. The sample as a whole holds a higher share of strong results than the screen did.

Legend:
[1] = biological target: T1, Protein deacetylase HDAC6 (Homo sapiens) (UniProt Q9UBN7); conditions: at 10 µM
T1 sequence (whole entry): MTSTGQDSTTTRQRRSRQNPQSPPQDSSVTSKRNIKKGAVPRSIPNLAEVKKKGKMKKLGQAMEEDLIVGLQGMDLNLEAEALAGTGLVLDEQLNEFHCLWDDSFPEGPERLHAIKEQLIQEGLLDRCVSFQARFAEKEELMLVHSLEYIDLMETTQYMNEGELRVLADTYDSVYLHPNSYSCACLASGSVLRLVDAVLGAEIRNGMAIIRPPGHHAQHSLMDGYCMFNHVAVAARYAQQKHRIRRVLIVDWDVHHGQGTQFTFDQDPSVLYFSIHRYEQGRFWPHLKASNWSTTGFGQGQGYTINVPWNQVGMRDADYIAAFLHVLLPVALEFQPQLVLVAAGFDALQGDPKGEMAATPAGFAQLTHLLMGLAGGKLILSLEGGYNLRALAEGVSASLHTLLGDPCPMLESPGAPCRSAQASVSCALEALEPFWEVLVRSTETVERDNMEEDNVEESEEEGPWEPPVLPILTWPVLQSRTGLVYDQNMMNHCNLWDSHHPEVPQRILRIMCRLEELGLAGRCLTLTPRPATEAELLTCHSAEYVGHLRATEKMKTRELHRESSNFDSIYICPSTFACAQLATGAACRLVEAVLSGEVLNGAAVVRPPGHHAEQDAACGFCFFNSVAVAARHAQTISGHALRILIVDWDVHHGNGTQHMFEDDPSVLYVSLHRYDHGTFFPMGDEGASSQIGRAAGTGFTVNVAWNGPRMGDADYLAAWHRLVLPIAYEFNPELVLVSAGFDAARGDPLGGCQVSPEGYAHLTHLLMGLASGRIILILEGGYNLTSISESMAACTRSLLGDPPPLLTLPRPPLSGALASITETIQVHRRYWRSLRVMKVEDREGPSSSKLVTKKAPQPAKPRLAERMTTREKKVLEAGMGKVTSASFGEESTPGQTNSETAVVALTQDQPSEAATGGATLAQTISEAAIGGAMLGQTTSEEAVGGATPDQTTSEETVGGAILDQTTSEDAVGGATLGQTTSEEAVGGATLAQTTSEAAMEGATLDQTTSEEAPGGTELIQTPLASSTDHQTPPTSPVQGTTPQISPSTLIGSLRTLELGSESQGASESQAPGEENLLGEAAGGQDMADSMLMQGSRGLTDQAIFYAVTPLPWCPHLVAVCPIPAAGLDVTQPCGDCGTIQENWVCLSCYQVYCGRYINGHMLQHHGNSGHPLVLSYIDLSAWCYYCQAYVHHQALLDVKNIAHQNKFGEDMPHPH

[2] = biological target: Protein deacetylase HDAC6 (Homo sapiens) (UniProt Q9UBN7); conditions: at 10 µM; remark: listed apart in the source

Compound | inhibition [1] | inhibition [2] [%]
CCOc1ccc(-c2ccc(Cn3c(CC(C)(C)C(=O)O)c(SC(C)(C)C)c4cc(OCc5ccc(C)cn5)ccc43)cc2)cn1 | -4.44% | 
N#CCNC(=O)c1ccc(-c2ccnc(Nc3ccc(N4CCOCC4)cc3)n2)cc1 | -5.68% | 
c1ccc(-c2n[nH]c3c2oc2ccccc23)cc1 | 70.2% | 
CN[C@H](CC(C)C)C(=O)N[C@H]1C(=O)N[C@@H](CC(N)=O)C(=O)N[C@H]2C(=O)N[C@H]3C(=O)N[C@H](C(=O)N[C@H](C(=O)O)c4cc(O)cc(O)c4-c4cc3ccc4O)[C@H](O[C@H]3C[C@](C)(N)[C@@H](O)[C@H](C)O3)c3ccc(c(Cl)c3)Oc3cc2cc(c3O[C@@H]2O[C@H](CO)[C@@H](O)[C@H](O)[C@H]2O[C@H]2C[C@](C)(NCc3ccc(-c4ccc(Cl)cc4)cc3)[C@@H](O)[C@H](C)O2)Oc2ccc(cc2Cl)[C@H]1O | 0.32% | 
Nc1nncs1 | 60.9% | 
O=c1c2ccccc2nc2n1CCc1c-2[nH]c2ccccc12 | 7.17% | 
CC(C)(C)c1cc(C(=O)/C(C#N)=N/Nc2cccc(Cl)c2)no1 | 7.67% | 
O=C(/C=C/c1ccccc1)NC(NC(=S)Nc1ccc(Cl)cc1)C(Cl)(Cl)Cl (stereo not given) | -0.27% | 
N#Cc1cc(F)cc(-c2nc(-c3ccc(F)cn3)no2)c1 | 42% | 
O=c1ccc2c(OCCCCOc3ccccc3)c3ccoc3cc2o1 | -4.23% | 
CC1CCc2c(cc(Br)c(F)c2Br)N1C=O (stereo not given) | 3.01% | 
O=c1c(O)c(-c2cc(O)c(O)c(O)c2)oc2cc(O)cc(O)c12 | 6.61% | 
CNC(=O)O[C@H]1COc2ccc(N3CCN(C4COC4)CC3)cc2[C@@H]1NC(=O)c1ccc(F)cc1 | -3.83% | 
COc1ccc(-c2coc3cc(O)cc(O)c3c2=O)cc1 | 63.1% | 
O=C(/C=C/C=C/c1ccc2c(c1)OCO2)N1CCCCC1 | 61.2% | 
COLISTIMETHATE SODIUM, CHEMBL1201441 |  | 0.02
COc1ccc(C[C@@H](C)[C@@H](C)Cc2ccc(OC)c(OC)c2)cc1OC | -2.57% | 
N#C/C(=C\c1ccc(O)c(O)c1)C(=O)NCc1ccccc1 | 54.9% | 
Oc1cc(O)cc(/C=C/c2ccc(O)c(O)c2)c1 | 74% | 
Clc1ccc2c(N3CCN(CCCN4CCN(c5ccnc6cc(Cl)ccc56)CC4)CC3)ccnc2c1 | -8.35% | 
CCNC(=O)CC[C@@H](N)C(=O)O | -3.08% | 
c1ccc(Cn2c(N3CCNCC3)nc3ccccc32)cc1 | -7.7% | 
Cc1ccc(OCCSc2ncccn2)c(Br)c1 | 77.5% | 
CCC[C@@]1(CCc2ccccc2)CC(O)=C([C@H](CC)c2cccc(NS(=O)(=O)c3ccc(C(F)(F)F)cn3)c2)C(=O)O1 | -1.6% | 
O=C(NC1CCN(CCc2c[nH]c3ccccc23)CC1)c1ccccc1 | 22.6% | 
CCCCNc1ncc2c(-c3ccc(CN4CCN(C)CC4)cc3)cn([C@H]3CC[C@H](O)CC3)c2n1 | 5.61% | 
CC[C@]1(O)C[C@@H]2CN(CCc3c([nH]c4ccccc34)[C@@](C(=O)OC)(c3cc4c(cc3OC)N(C)[C@H]3[C@@](O)(C(N)=O)[C@H](O)[C@]5(CC)C=CCN6CC[C@]43[C@@H]65)C2)C1 | -4.06% | 

Compound | inhibition [1] | inhibition [2] [%]
CCOc1cccc(NC(=O)c2ccc(N3CCCC3)c(C(F)(F)F)c2)c1 | 0.15% | 
O=C(/C=C/c1ccc2c(c1)OCO2)N1CCCCC1 | 67.8% | 
Cc1cccc(NC(=O)CN2CCC(c3ccccn3)CC2)c1 | 32% | 
Nc1ccc(C(=O)O)c(O)c1 | -3.77% | 
NCc1ccc(S(N)(=O)=O)cc1 | 0.53% | 
O=C(/C=C/c1ccc(O)cc1)c1ccc(O)cc1O | 99.7% | 
COc1ccc(-c2oc3c(CC=C(C)C)c(O)cc(O)c3c(=O)c2O)cc1 | 6.17% | 
CCS(=O)(=O)c1ccc2oc(-c3ccc4ccccc4c3)nc2c1 | 37.2% | 
CCOc1ccc(NC(=S)N2CCC(C(O)(c3ccccc3)c3ccccc3)CC2)cc1 | -1.16% | 
COc1cc2nc(N3CCN(C(=O)C4COc5ccccc5O4)CC3)nc(N)c2cc1OC (stereo not given) | -3.15% | 
CCCOCCn1c(=O)c(N2CCN(CCO)CC2)nc2cnc(-c3ccc(OC)nc3)cc21 | 2% | 
COc1ccc2[nH]c(C(=O)c3ccccc3)cc2c1 | 73.2% | 
O=C(O)c1cc(-c2ccccc2)nc2ccccc12 | -1.66% | 
O=c1c(-c2ccccc2)c1-c1ccccc1 | 10.5% | 
O=C(O)/C=C/c1ccc(O)cc1 | -0.48% | 
Cc1ccc(S(=O)(=O)Nc2nc3ccccc3nc2Nc2ccc3nsnc3c2)cc1 | 1.65% | 
CNC(=O)c1ccccc1Sc1ccc2c(/C=C/c3ccccn3)n[nH]c2c1 | 98.1% | 
CCCCc1nc(-c2ccc(OCCCN(CC)CC)cc2)cn1-c1ccc(Oc2ccc(Cl)cc2)cc1 | 9.56% | 
O=C(O)C(O)Cc1ccc(O)c(O)c1 (stereo not given) | 6.01% | 
Cn1cc(-c2ccc(S(=O)(=O)n3ccc(/C=C/C(=O)Nc4ccccc4N)c3)cc2)cn1 | 9.5% | 
O=C(O)[C@H]1O[C@H](Oc2cc3oc(-c4ccccc4)cc(=O)c3c(O)c2O)[C@H](O)[C@@H](O)[C@@H]1O | -2.69% | 
Cc1noc(C)c1-c1cc(O)cc(C(O)c2ccccc2)c1 (stereo not given) | 2.55% | 
O=C(O)c1ccc2c(c1)nc(Nc1cccc(Cl)c1)c1ccncc12 | -4.86% | 
CCN(CC)c1ccc(C(=C2C=CC(=[N+](CC)CC)C=C2)c2ccccc2)cc1 | 58.6% | 
NC(=O)CCCCn1ccc(/N=C(\N)NCC(F)(F)F)n1 | -7.78% | 
O=C(CCCCCCNC(=O)c1cnc(N(c2ccccc2)c2ccccc2)nc1)NO | 97.5% | 
O=c1c(-c2ccc(O)cc2)coc2cc(O)ccc12 | 76% | 

Compound | inhibition [1] | inhibition [2] [%]
CC(C)(N)c1cc(C(=O)N[C@@H]2CCc3ccc(Oc4ccnc5c4CCC(=O)N5)cc3C2)cc(C(F)(F)F)c1 | -1.36% | 
COc1cc(C(C)=O)ccc1O | 4.49% | 
Cc1cc2ncc(C(=O)NCC(C)(C)NCC(=O)N3CCC[C@H]3C#N)cn2n1 | 2.17% | 
COc1cc(-n2cnc3cc(-c4ccc(Cl)cc4)sc3c2=O)ccc1OCCN1CCCC1 | 2.09% | 
FC(F)(F)c1ccc(Nc2ncnc3cc(-c4ncccc4C(F)(F)F)ccc23)cc1 | 6.46% | 
COc1cc2c(NC3CCN(C4CCCCC4)CC3)nc(N3CCCN(C(C)C)CC3)nc2cc1OCCCN1CCCCC1 | -8.06% | 
c1ccc(-c2ccc(CNc3nc(-c4ccccn4)nnc3-c3ccccc3)cc2)cc1 | 6.43% | 
Cc1nc2ccccc2c(-c2ccc3c4c(ccnc24)CCO3)c1[C@H](OC(C)(C)C)C(=O)O | -1.87% | 
O[C@H]1CC[C@H](Nc2nc(-c3ccccc3)nc3[nH]ccc23)CC1 | 2.15% | 
CNCCCC1(c2ccccc2)OC(C)(C)c2ccccc21 (stereo not given) | -1.2% | 
CCOC(=O)c1ccc(O)cc1 | -0.21% | 
O=C(CCCCCCC(=O)NO)NO | 96.5% | 
O=C(O)Cc1ccc(CCNS(=O)(=O)c2ccc(Cl)cc2)cc1 | 9.85% | 
Cc1ccc(S(=O)(=O)OCC(=O)Nc2ccc(C(=O)O)c(O)c2)cc1 | -5.6% | 
Cc1cc(Cl)ccc1OCCCC(=O)NO | 87.1% | 
CC(=O)NC[C@H]1CN(c2ccc(N3CCN(C(=O)CO)CC3)c(F)c2)C(=O)O1 | -2.46% | 
COc1ccc(-c2cc(=S)ss2)cc1 | 67.3% | 
O=C1OC2(c3cc(I)c(O)c(I)c3Oc3c2cc(I)c(O)c3I)c2c(Cl)c(Cl)c(Cl)c(Cl)c21 | 31.9% and 41.8% | 
COc1ccccc1C(=O)Nc1cccc(NC(=O)c2cccc(C)c2)c1 | 8.47% | 
CCCCOc1nc(N)c2c(n1)N(Cc1cccc(CN3CCCC3)c1)CC(=O)N2 | 3.13% | 
CCC(CC)Nc1nc(C)c(-c2ccc(OC(F)(F)F)cc2OC)nc1OC | -3.03% | 
Cc1cc(C)c(/C=C2\C(=O)Nc3ccccc32)[nH]1 | 2.33% | 
CS(=O)(=O)N(Cc1ccco1)CC(O)Cn1c2ccccc2c2ccccc21 (stereo not given) | -5.79% | 
CCCC(=O)N1CCCN(c2nc(N)c3cc(OC)c(OC)cc3n2)CC1 | 15.5% | 
O=C(Nc1ccc(O)cc1)c1ccccc1O | 44.6% | 
OC[C@H]1O[C@@H](c2ccc(F)c(Cc3cc4ccccc4s3)c2)[C@H](O)[C@@H](O)[C@@H]1O | -2.47% | 
CC(C)(N)c1nc(-c2ccc(OC(F)(F)F)cc2)c[nH]1 | 3.83% | 

Compound | inhibition [1] | inhibition [2] [%]
CC(C)C[C@H](NC(=O)OCC1c2ccccc2-c2ccccc21)C(=O)O | -7.02% | 
Nc1n[nH]c2nc3ccccc3nc12 | 33.5% | 
O=C1COc2c(CCNCCN(C(=O)CCNCCc3ccc(Cl)c(Cl)c3)C3CCCCC3)ccc(O)c2N1 | 3.6% | 
COc1ccc(-n2c(SCc3nc(-c4ccc(C)cc4)no3)nnc2-c2ccncc2)cc1 | -7.03% | 
COc1ccccc1C(=O)Nc1cc2c(cc1N1CCCC1)n(C)c(=O)n2C | -4.48% | 
OXALIPLATIN, CHEMBL414804 |  | -4.35
N[C@H](Cc1c[nH]cn1)C(=O)O | 5.27% | 
CC(C)c1ccc(-c2cc(=O)c3ccccc3o2)cc1 | 77.3% | 
COc1cccc(NC(=O)/C=C/c2ccc(Cl)cc2)c1 | 91.8% | 
Cc1cc(/C(=C\Nc2ccc(Cl)cc2)C(=O)Nc2ccc(Cl)cc2)on1 | -2.63% | 
O=C(c1ccc(CN2CCOCC2)cc1)N1CCN(C2CC2)CC1 | 4.17% | 
COCCOCCOc1ccc(C2=N[C@@](C)(C(=O)O)CS2)c(O)c1 | -6.58% | 
Cn1cc(C2=C(c3ccc(Cl)cc3Cl)C(=O)NC2=O)c2ccccc21 | -3.78% | 
Cc1cc(C)c(N)c(C#Cc2cccc(F)c2)n1 | 93% | 
CCOC(=O)c1ccc(OC(=O)CCCCCNC(=N)N)cc1 | 22.4% | 
COc1ccc(C(=O)c2ccc(C)cc2)c(O)c1 | 5.59% | 
CCCCCCOc1cc2c(cc1N(C)c1ncc(C(=O)O)cn1)C(C)(C)CCC2(C)C | 0.82% | 
Cn1nnc(-c2ccc(-c3ccc(N4C[C@H](CO)OC4=O)cc3F)cn2)n1 | 86.8% | 
COC(=O)c1ccccc1NC(=O)c1ccc(F)cc1 | 0.65% | 
Nc1ccc(S(=O)(=O)Nc2ccccn2)cc1 | 2.21% | 
CC/C(=C(\c1ccc(OCCN(C)C)cc1)c1cccc(O)c1)c1ccccc1 | -4.47% | 
O=C(O)CN1C(=O)c2cccc3cccc(c23)C1=O | 5.8% | 
CCCCCCCCCCCCCCCCCCCCCC(=O)Nc1ccn([C@@H]2O[C@H](CO)[C@@H](O)[C@@H]2O)c(=O)n1 | -7.93% | 
O=C(O)c1ccc(CN2CCC(CN[C@@H]3C[C@H]3c3ccccc3)CC2)cc1 | 8.19% | 
